Source: PubChem
Compounds with a hit are over-represented: about 21% of the library has one in this group of screens.
DRD3 antagonist: antagonists of human D3 dopamine receptor. P35462. D3R cells, DiscoveRx beta-arrestin luminescence, antagonist mode; stronger effect = lower value. max response, negative = inhibition, %. 360,000 tested, 2.5% active. AID 652054; in the data active means max response below about -50%; inconclusive means no clear call, values can overlap the other calls; further: on the % scale 0 is the no-effect control and ±100 the full control effect
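Cells expressing the human receptor were seeded at 1500 cells/well, incubated overnight at 37 degrees C in 5% CO2, then exposed to library compounds with dopamine controls for 90 minutes at 37 degrees C before luminescent detection.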
DRD3 agonist: agonists of human D3 dopamine receptor; 410,000 tested, 0.58% active; D3R DiscoveRx beta-arrestin cells, luminescence, 90 min; max activation, %; P35462; in the data active means max activation above about 30%; further: 0% is about no effect
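Cells at 1500/well, incubated overnight, then treated with pinned compounds (dopamine as control) for 90 min at 37 degrees C. DiscoveRx reagent added for 30 - 60 minutes at room temperature; luminescence read.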
ClpP mod: qHTS Assay for Activators of ClpP; 340,000 tested, 1.9% active; purified B. subtilis ClpP, FRET peptide cleavage, 20 min; AID 651965, 2013; Potency, µM (titrated, usually from 57.5 µM), inactives show top-dose activity change, negative = active; active means well fitted falling curve with a large enough effect; inconclusive means small, poorly fitted or top-dose-only effect; inactive means no such curve, though single readings can be large or run the other way; further: potency means the concentration at half of the fitted maximal effect; the source files actives as falling curves though it sought activators and does not explain the sign; nearly all actives have a fitted effect of over 65% in size
Target sequence (P80244 whole entry, looked up): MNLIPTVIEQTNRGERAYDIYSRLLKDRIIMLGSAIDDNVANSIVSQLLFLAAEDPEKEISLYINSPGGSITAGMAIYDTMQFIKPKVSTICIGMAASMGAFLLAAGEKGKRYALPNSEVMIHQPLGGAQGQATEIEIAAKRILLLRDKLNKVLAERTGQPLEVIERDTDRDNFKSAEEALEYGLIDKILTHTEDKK
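ClpP 10 microg/mL final, pH 8 Tris/KCl buffer with BSA, glycerol, Tween-20; compound pinned in; FRET-FV substrate; RT 20 min; Ex320/Em430; ΔFRET vs ADEP 5.8 microM, DMSO, no enzyme.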
IL-1B inflam inh: inflammasome signaling inhibition, IL-1 beta readout | AID 743279 | THP-1 LPS/ATP IL-1B secretion, AlphaLISA, 16 h; stronger effect = lower value | 360,000 tested, 4.7% active | activity change, % at 57.5 µM; in the data active means activity change below about -50%; inconclusive means mostly about -30% to -49%; further: on the % scale 0 is the no-effect control and ±100 the full control effect
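Secreted IL-1B measured by AlphaLISA bead assay after 16 h compound exposure of THP-1 cells; compounds (final up to 57.5 uM) added 1 h before LPS (250 ng/mL) and ATP (1.25 mM) stimulation; lower signal means less secretion.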
DT40 TDP1 CPT: growth inhibition of DT40 Tdp1-/-;hTDP1 cells with camptothecin (screen for TDP1 inhibitors) | 420,000 tested, 12% active | AID 686979 | Potency, µM (series often up to 46.2 µM), without a hit: at the highest dose activity change, negative = growth inhibition, most hits filed as inhibitors | chicken DT40 Tdp1-/-;hTDP1 cells + 20 nM CPT, ATP luminescence, 48 h; further: potency means the concentration at half of the fitted maximal effect; on the % scale 0 is the no-effect control and ±100 the full control effect; nearly all actives have a fitted effect of over 55% in size
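Chicken DT40 Tdp1-/- cells stably complemented with human TDP1 were seeded at 400 cells/well in medium containing 20 nM camptothecin, exposed to pin-transferred compounds, and grown at 37 °C for at least 48 hr. Viability was read as ATP luminescence.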
TDP1 cell noCPT: qHTS for Inhibitors of human tyrosyl-DNA phosphodiesterase 1 (TDP1): qHTS in cells in absence of CPT | DT40 Tdp1-/- hTDP1 cells, no CPT, ATP luminescence, 48 h | Potency, µM (doses to about 46.2 µM), for the others: at the highest dose activity change, negative = growth inhibition, hits mostly inhibitors | 420,000 tested, 15% active; further: potency means the concentration at half of the fitted maximal effect; on the % scale 0 is the no-effect control and ±100 the full control effect; nearly all actives have a fitted effect of over 55% in size
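Stably hTDP1-transfected Tdp1-null chicken DT40 cells were treated with library compounds minus camptothecin and grown for at least 48 hr at 37 °C, after which cellular ATP was quantified by luminescence.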
Starred values were filed as active, the others as inactive; u = inconclusive; x = no result shown. Unless noted, the call rests on the fitted dose curve; in most records, active means well fitted inhibition curve with a large enough effect; inconclusive means small, poorly fitted or top-dose-only effect; inactive means flat fitted curve, though single readings scatter.

SMILES	DRD3 antagonist	DRD3 agonist	ClpP mod	IL-1B inflam inh	DT40 TDP1 CPT	TDP1 cell noCPT
Cc1ccc2c(Br)cc(Br)c(O)c2n1	x	-28.9	x	x	7.5µM*	8.41µM*
O=C(CN1C(=O)/C(=C/c2ccccc2F)SC1=S)NC1C=CS(=O)(=O)C1 (configuration not stated)	-8.4	10.0	x	-50.0*	-3.3%	-12.7%
COc1ccc2sc(-c3ccccc3OC)c(-c3ccc(SC)cc3)c2c1	2.6	0.6	u	0.0	-24.3%	3.2%
CCOC(=O)C1CCCN(CC(=O)c2ccc(F)cc2)C1 (configuration not stated)	-66.2*	-14.1	-0.6%	11.6	-19.4%	-27.1%
COc1ccc(S(=O)(=O)N=Nc2c(O)[nH]c3ccccc23)cc1	139.3	-9.8	-5.8%	17.9	-4.0%	2.0%
COC(=O)c1cc(-c2ccc(S(=O)(=O)N3CCCCC3)cc2)c(C(F)(F)F)s1	0.0	-5.2	1.0%	8.8	u	23.1µM*
COc1cccc(CC(=O)Nc2ccc3nc(Nc4cccc(C(F)(F)F)c4)cc(C)c3c2)c1	x	2.8	3.7%	x	u	18.4µM*
Cc1ccc(OCc2n[nH]c(=S)n2C2CCCCC2)cc1	-15.4	2.3	0.1%	37.0	29.1µM*	18.4µM*
O=c1c2c([nH]c3ccccc13)CCCCC2	62.8	4.5	x	45.1	-28.2%	u
COc1cc(C(=O)N/C(=C\c2cn(C)c3ccccc23)C(=O)NCCCn2ccnc2)cc(OC)c1OC	2.5	-0.2	-2.6%	35.6	5.2%	9.5%
COc1ccc(C)cc1NC(=O)c1sc2nc(-c3ccc(F)cc3)cn2c1C	x	11.7	-5.1%	x	-0.1%	-9.7%
O=C(CCS(=O)(=O)c1ccc(Br)cc1)N1CCN(c2ccc(Cl)cc2)CC1	12.6	8.6	0.5%	7.7	u	14.6µM*
COc1ccc2c(c1)C(c1ccccc1)NC(=O)C2 (configuration not stated)	-1.1	11.1	-4.6%	46.3	-11.9%	-12.0%
CCc1nc(SCC(=O)N2CCN(c3ccccc3)CC2)c2oc3ccccc3c2n1	13.1	47.6*	-24.7%	-67.1*	25.9µM*	20.6µM*
NC(=NC(=O)c1ccc(OCC(F)(F)F)nc1)c1ccccc1	-10.8	4.3	-17.8%	-6.1	-28.7%	u
COc1ccc(Cc2nc3ccc(C(=O)NCCc4ccncc4)cc3o2)cc1OC	0.7	3.3	-0.4%	0.0	-28.2%	-27.9%
O=C(COc1ccccc1)NCC(=O)N/N=C/c1ccc(O)cc1O	11.4	14.1	x	119.9	u	16.4µM*
O=C(Cn1c(=O)nc(-c2ccccc2)c2ccccc21)Nc1cccc(C(F)(F)F)c1	x	3.6	-3.1%	x	-0.5%	2.0%
COc1cc(/C=C/c2cccc[n+]2C)ccc1OCC(=O)Nc1cccc(Cl)c1	-13.4	9.1	x	-71.1*	-17.9%	18.4µM*
CCc1nc2c(OCc3cccc(OC)c3)cccn2c1N(C)C(=O)c1ccc(OC)cc1	u	-10.5	1.0%	-29.8	u	16.4µM*
CC1CN(C(=O)c2cc3cc(F)ccc3[nH]2)CC(C)O1 (configuration not stated)	4.6	2.0	-6.9%	16.1	-25.0%	-11.9%
N=c1c2c(n(Cc3ccc(F)cc3)c3c1CCC3)CCCC2	0.6	-3.0	0.2%	0.0	0.82µM*	1.03µM*
c1ccc(-n2ncc3c(N4CCN(CCOc5cccc6ccccc56)CC4)ncnc32)cc1	-10.2	40.4*	u	8.0	16.4µM*	25.9µM*
CC(C)C(=O)Nc1cccc(-c2csc(-c3ccccc3)n2)c1	4.8	1.8	-5.9%	u	u	u
O=C1CNC(=S)N1C1CCCCCC1	-4.2	0.8	x	5.7	17.2%	-6.9%
COc1ccc(-c2noc(CCCC(=O)N3CCOCC3)n2)cc1	5.7	5.5	0.7%	9.7	u	u
Cc1cc(S(=O)(=O)Nc2cccc(C(=O)O)c2)c(C)c(S(=O)(=O)c2ccccc2)c1	x	5.4	0.2%	x	6.2%	0.5%
